Test in all cases: growth AUC relative to DMSO control (median of replicates) (fraction); higher = more growth (less inhibition), active = hit call of the paper
Holding throughout (details): 20 µM; 24 h

The test system of one assay is Coprococcus comes. The method in brief:
(§1)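 Gut bacterial monocultures were grown anaerobically at 37 °C in mGAM, starting at OD600 0.05, with 20 µM compound (1% DMSO) in round-bottom 96-well plates under pierced gas-permeable seals. OD600 was read hourly for 24 h. Area under the growth curve (minimum OD set to 0) was normalised to the plate median of DMSO controls, or to row and column medians on the industrial chemical plate. The value is the median of three biological replicates grown on separate days.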

In a further assay the test system is Escherichia coli ED1a. In a few lines:
as §1

In another assay the test system is Escherichia coli IAI1. In a few lines: as §1
The subject of the next assay is Eubacterium rectale. In a few lines:
as §1

The subject of assay [1] is Fusobacterium nucleatum subsp. animalis. The method in brief:
as §1

In a further assay the test system is Lactobacillus gasseri. In a few lines:
as §1

The test system of another assay is Lactobacillus paracasei. In a few lines: as §1
For another assay, the system named is Odoribacter splanchnicus. The method in brief:
as §1

For assay [2], the system named is Parabacteroides distasonis. In a few lines: as §1
Another assay deals with Parabacteroides merdae. The method in brief:
as §1

In a further assay the test system is Roseburia intestinalis. In a few lines:
as §1

The subject of a further assay is Streptococcus salivarius. The method in brief:
as §1

The structures appear in SMILES notation. “And” between values parts separate entries of the source, which are not always exact repeats. Identical values can stand only once. Unmarked numbers belong to inactive results.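 The calls were made as follows: active = AUC reduced over 20% with Padj below 0.05 in at least 2 of 3 replicates; inactive = otherwise.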

Consider `Nc1cc(Cl)cc(C(=O)O)c1Cl`, for which the “growth AUC” value is 0.992 with Coprococcus comes; 1.01 in the assay with Escherichia coli ED1a; 1.04 with Escherichia coli IAI1; 1.01 in the assay with Eubacterium rectale; 0.994 in assay [1]; 1.13 in the assay with Lactobacillus gasseri. Also, the “growth AUC” value in the assay on Lactobacillus paracasei was 1.03; in the assay with Odoribacter splanchnicus it was 1.09; in assay [2], 1.01; in the assay on Parabacteroides merdae, 0.977; in the assay with Roseburia intestinalis it was 1.04; with Streptococcus salivarius, 1.02.
As for `CCN(C(=O)n1nnn(-c2ccccc2Cl)c1=O)C1CCCCC1`, the “growth AUC” value was 0.942 in the assay with Coprococcus comes; 0.969 in the assay on Escherichia coli ED1a; 0.989 in the assay on Escherichia coli IAI1; 0.956 with Eubacterium rectale; 1.01 in [1]; 1.01 in the assay on Lactobacillus gasseri. The “growth AUC” value with Lactobacillus paracasei was 0.827; in the assay with Odoribacter splanchnicus it was 0.97; in assay [2] it was 0.682 (active); in the assay with Parabacteroides merdae, 0.411 (active); in the assay on Roseburia intestinalis, 0.938; in the assay on Streptococcus salivarius, 0.971.
`Fc1ccc(C2(Cn3cncn3)OC2c2ccccc2Cl)cc1` (stereo unspecified): the “growth AUC” value is 0.969 in the assay with Coprococcus comes; 1.02 in the assay on Escherichia coli ED1a; 1.01 in the assay with Escherichia coli IAI1; 0.72 (active) in the assay with Eubacterium rectale; 0.95 in assay [1]; 0.996 with Lactobacillus gasseri. The “growth AUC” value was 0.942 in the assay with Lactobacillus paracasei; 0.864 with Odoribacter splanchnicus; 0.968 in assay [2]; 0.933 with Parabacteroides merdae; 1.03 with Roseburia intestinalis; 0.966 with Streptococcus salivarius.
Consider `C=CCN(CC=C)C(=O)C(Cl)Cl`, for which the “growth AUC” value is 1 in the assay with Coprococcus comes; 0.944 in the assay on Escherichia coli ED1a; 0.986 in the assay with Escherichia coli IAI1; 1.01 with Eubacterium rectale; 0.965 in assay [1]; 0.934 in the assay with Lactobacillus gasseri. Also, the “growth AUC” value is 0.999 in the assay with Lactobacillus paracasei; 1.02 with Odoribacter splanchnicus; 0.991 in [2]; 0.947 in the assay on Parabacteroides merdae; 1 in the assay with Roseburia intestinalis; 0.99 in the assay with Streptococcus salivarius.
As to `CC(Oc1ccc(Oc2ccc(C(F)(F)F)cn2)cc1)C(=O)O` (stereo unspecified), the “growth AUC” value in the assay with Coprococcus comes was 1.01; with Escherichia coli ED1a, 0.995; with Escherichia coli IAI1, 0.996; in the assay with Eubacterium rectale it was 1.12; in assay [1], 0.915; with Lactobacillus gasseri, 0.839. In addition, the “growth AUC” value was 0.969 with Lactobacillus paracasei; 0.766 (active) with Odoribacter splanchnicus; 0.72 in assay [2]; 0.993 in the assay on Parabacteroides merdae; 0.908 in the assay with Roseburia intestinalis; 0.93 in the assay on Streptococcus salivarius.
For the molecule `COC(=O)N(OC)c1ccccc1COc1ccn(-c2ccc(Cl)cc2)n1`, the “growth AUC” value in the assay with Coprococcus comes is 0.998; in the assay on Escherichia coli ED1a it was 1.02; with Escherichia coli IAI1, 0.99; in the assay on Eubacterium rectale, 1.1; in assay [1] it was 1.19; with Lactobacillus gasseri, 0.88. Further, the “growth AUC” value was 0.988 with Lactobacillus paracasei; 0.881 with Odoribacter splanchnicus; 0.57 (active) in assay [2]; 0.911 in the assay on Parabacteroides merdae; 0.945 in the assay with Roseburia intestinalis; 0.928 in the assay with Streptococcus salivarius.
Consider `CN(C)C(=S)SSC(=S)N(C)C`, for which the “growth AUC” value was 0.833 in the assay on Coprococcus comes; 0.973 in the assay on Escherichia coli ED1a; 0.973 in the assay with Escherichia coli IAI1; 0.83 in the assay with Eubacterium rectale; 1.09 in assay [1]; 0.875 with Lactobacillus gasseri. Moreover, the “growth AUC” value is 1.02 in the assay on Lactobacillus paracasei; 0.0343 (active) in the assay on Odoribacter splanchnicus; 0.928 in [2]; 0.852 in the assay with Parabacteroides merdae; 0.822 in the assay with Roseburia intestinalis; 0.956 in the assay with Streptococcus salivarius.
Take `CC(C)[C@@H](Nc1ccc(C(F)(F)F)cc1Cl)C(=O)OC(C#N)c1cccc(Oc2ccccc2)c1` (stereo partly specified): the “growth AUC” value in the assay on Coprococcus comes was 0.988; in the assay on Escherichia coli ED1a, 1; in the assay with Escherichia coli IAI1 it was 1.05; with Eubacterium rectale, 1.04; in [1], 1.06; with Lactobacillus gasseri, 1.02. The “growth AUC” value with Lactobacillus paracasei is 1.04; in the assay with Odoribacter splanchnicus, 1.05; in assay [2], 1.09; with Parabacteroides merdae, 1.03; in the assay with Roseburia intestinalis, 0.961; with Streptococcus salivarius, 1.01.
Regarding `ClC1C(Cl)C(Cl)C(Cl)C(Cl)C1Cl` (stereo unspecified), the “growth AUC” value in the assay on Escherichia coli ED1a was 0.985 and 1.04 and 1.03; with Escherichia coli IAI1 it was 1 and 1.02 and 1.01; with Eubacterium rectale, 1.02 and 0.946 and 1.01; in the assay with Roseburia intestinalis, 1.03 and 1.04 and 0.953.
Turning to `ClCC1C(CCl)C2(Cl)C(Cl)=C(Cl)C1(Cl)C2(Cl)Cl` (stereo unspecified), the “growth AUC” value was 0.945 with Coprococcus comes; 0.973 in the assay with Escherichia coli ED1a; 1 with Escherichia coli IAI1; 1.02 in the assay with Eubacterium rectale; 1.08 in assay [1]; 0.931 with Lactobacillus gasseri. Also, the “growth AUC” value with Lactobacillus paracasei is 0.974; with Odoribacter splanchnicus it was 1.06; in [2], 1.01; with Parabacteroides merdae, 0.995; in the assay with Roseburia intestinalis, 0.996; in the assay with Streptococcus salivarius it was 0.981.
For `C#CCN1C(=O)COc2cc(F)c(N3C(=O)C4=C(CCCC4)C3=O)cc21`, the “growth AUC” value in the assay with Coprococcus comes is 1.01; with Escherichia coli ED1a, 0.98; in the assay on Escherichia coli IAI1 it was 0.984; with Eubacterium rectale it was 1.09; in [1], 0.944; in the assay on Lactobacillus gasseri, 0.883. Also, the “growth AUC” value was 0.934 in the assay with Lactobacillus paracasei; 0.948 in the assay on Odoribacter splanchnicus; 0.855 in assay [2]; 0.958 in the assay with Parabacteroides merdae; 0.965 in the assay with Roseburia intestinalis; 0.974 in the assay on Streptococcus salivarius.
With `CNC(=O)O/N=C(\C)C(C)S(C)=O` (stereo unspecified), the “growth AUC” value is 1.01 in the assay on Coprococcus comes; 1.02 with Escherichia coli ED1a; 0.987 in the assay on Escherichia coli IAI1; 0.914 with Eubacterium rectale; 1.02 in assay [1]; 0.881 with Lactobacillus gasseri. Moreover, the “growth AUC” value in the assay with Lactobacillus paracasei was 1.02; in the assay on Odoribacter splanchnicus it was 1.04; in assay [2], 1.05; with Parabacteroides merdae it was 1.02; with Roseburia intestinalis, 0.991; in the assay on Streptococcus salivarius it was 0.96.

Source of the values: the supplement of paper PMC12669032.
